ADAM10 inh: inhibits human ADAM10. recombinant ADAM10, EDANS/DABCYL FRET peptide cleavage, 3 h. inhibition, % at 7 µM. 370,000 tested, 0.62% active;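 active = inhibition above a per-campaign cutoff equal to the mean of compounds falling between control-based bounds plus 3 SD, cut at about 20% in these data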
ADAM17 inh: ADAM17 inhibition, QFRET primary screen | 370,000 tested, 0.83% active | recombinant ADAM17, EDANS/DABCYL FRET peptide cleavage | inhibition, % at 6.95 µM | AID 720648;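 active = inhibition above the mean of compounds lying between control limits plus 3 SD, set per campaign, cut at about 8.5% in these data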
proKLK7 act: activates the human kallikrein-7 zymogen; P49862; purified proKLK7, EDANS-DABCYL substrate fluorescence; 100% is mature enzyme control, 0% vehicle; activation, % at 7 µM; 370,000 tested, 0.9% active; AID 652039;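 active = activation above the mean of all tested compounds plus 3 SD, computed per campaign excluding outliers beyond control limits, cut at about 13% in these data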
Target sequence (P49862 whole entry, looked up): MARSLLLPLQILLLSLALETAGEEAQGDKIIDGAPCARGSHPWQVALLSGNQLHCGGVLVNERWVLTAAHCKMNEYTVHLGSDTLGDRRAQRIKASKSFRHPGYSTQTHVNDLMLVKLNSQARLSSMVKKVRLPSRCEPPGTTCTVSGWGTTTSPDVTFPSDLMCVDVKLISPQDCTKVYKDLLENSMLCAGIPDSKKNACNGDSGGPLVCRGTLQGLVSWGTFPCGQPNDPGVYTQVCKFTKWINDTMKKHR
GC-A act: GC-A (human) enzyme activation; P16066; HEK293 GC-A cells, cGMP TR-FRET, EC30 ANP; 0% at EC30 ANP, 100% saturating ANP; activation, % at 10 µM; 370,000 tested, 0.14% active; AID 1671463; in the data active = activation above about 40%
GC-B act: GC-B (human) receptor activation. P20594. HEK293-GC-B cells, CNP EC30, cGMP TR-FRET; 0% at EC30 CNP, 100% saturating CNP. activation, % at 10 µM. 370,000 tested, 0.11% active;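 active = activation at 10 µM reaching about 35% in either raw or pattern-adjusted values, limit read from the data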
ADAM10 confirm: confirmation of inhibitors of human ADAM10; ADAM10 QFRET peptide cleavage, EDANS fluorescence; inhibition, % at 6.95 µM; 2,100 tested, 1% active; shares compounds with ADAM10 inh;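 active = inhibition above about 20% chosen separately for each screening run, limit read from the data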
ADAM17 counter: counter-screen for ADAM10 exosite inhibitors: inhibitors of human ADAM17; inhibition, % at 6.95 µM; 2,100 tested, 0.5% active; shares compounds with ADAM10 inh; AID 743214; ADAM17 QFRET peptide cleavage, EDANS fluorescence;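 active = mean triplicate inhibition above the solvent-only control wells' mean plus 3 SD, cut at about 12% in these data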
Of the large screens only hits and unclear results are named; the others gave an inactive call (follow-up assays come after a bar, where shown); ! = not active in a repeat. Rows were chosen to be rich in hits. Some 2.2% of all compounds tested hit in one or more screens of this group.

Fc1ccc(NC(=S)Nc2cc(-c3ccccc3)[nH]n2)cc1Cl	ADAM10 inh 21.6 | ADAM10 confirm inactive | ADAM17 counter inactive
O=C(OCCCN1CCC2(CCCCC2)C1=O)c1ccccc1	none
COc1ccccc1-c1csc(C(O)c2ccccc2)n1 (stereo not given)	none
N#CC1=C(N)NC(SCc2ccc(Br)cc2)=C(C#N)C12CCCCC2	ADAM10 inh 25 | ADAM10 confirm inactive | ADAM17 counter inactive
O=C(NC1=NCCS1)c1cc(-c2cccnc2)nc2ccccc12	none
CC(C)c1c(C(=O)N/N=C/c2ccoc2)nnn1-c1nonc1N	none
CC(C)CCN(C)C1CCN(C(=O)Nc2ccc3c(c2)OCO3)CC1	none
C[C@H](CO)N1C[C@H](C)[C@H](CN(C)S(=O)(=O)c2ccc(Cl)cc2)OCc2ccccc2-c2c(n(C)c3ccccc23)C1=O	ADAM10 inh 36, ADAM17 inh 12 | ADAM10 confirm inactive | ADAM17 counter inactive
COc1ccc(N2C(=O)N3[C@H](c4ccc(Br)cc4)[C@@H]4C(=O)N(C(C)(C)C)C(=O)[C@@H]4[C@]3(Cc3ccccc3)C2=O)cc1	ADAM10 inh 24 | ADAM10 confirm inactive | ADAM17 counter inactive
COC(=O)CSc1nnc(-c2ccc(NS(=O)(=O)c3c(C(C)C)cc(C(C)C)cc3C(C)C)cc2)o1	ADAM10 inh 21 | ADAM10 confirm inactive | ADAM17 counter inactive
Cc1cccc(C)c1-c1ccc(CN2C(CC(C)C)C(=O)N(Cc3cn(CCO)nn3)CCS2(=O)=O)cc1 (stereo not given)	ADAM10 inh 22 | ADAM10 confirm inactive | ADAM17 counter inactive
COC(=O)[C@H]1C[C@@]2(C#N)c3ccccc3N(C(=O)OC(C)(C)C)[C@H]2N1C(=O)OC(C)(C)C	none
c1ccc2c(c1)CSc1ccccc1N2	ADAM10 inh 20.6 | ADAM10 confirm inactive | ADAM17 counter inactive
CNC(=S)NNC(=O)c1noc(C)c1C(=O)N1CCN(C(c2ccccc2)c2ccccc2)CC1	ADAM10 inh 32 | ADAM10 confirm inactive | ADAM17 counter inactive
CC(C)(C)c1ccc(-c2nnc(SCc3ccccc3)n2Cc2ccco2)cc1	none
COc1ccc(CNC(=O)O[C@H]2CC[C@@]34CCCN3C(=O)CCC[C@H]4C2)cc1	none (no result: proKLK7 act)
CC(C)CCNC(=O)c1onc(CSc2ccccn2)c1C(=O)NCCC(C)C	ADAM10 inh 20 | ADAM10 confirm inactive | ADAM17 counter inactive
Nc1ccc(S(=O)(=O)N2CCCc3ccccc32)cc1	ADAM10 inh 24 | ADAM10 confirm inactive | ADAM17 counter inactive
Cc1ccccc1CS(=O)(=O)Cc1ccc(C(=O)Nc2cccc(Cl)c2F)o1	none
C[C@H]1[C@@H](NC(=O)Cc2ccsc2)CC[C@@]23CCCN2C(=O)CCC[C@@H]13	none (no result: proKLK7 act)
N#CC1=C(N)NC(SCc2ccc(Cl)cc2)=C(C#N)C12CCCCC2	none
COc1ccc(NC(=O)OCCN2CCCC23CCC(c2ccccc2)CC3)cc1 (stereo not given)	none (no result: proKLK7 act)
C[C@@H]1/C=C/CC(=O)N2[C@H](CC(=O)N[C@@H]1c1ccccc1)C[C@@H](C)[C@H]2c1ccccc1	none
CCOC(=O)Nc1ccc2c(c1)N(C(=O)OCCN(C)C)c1ccccc1CC2	ADAM10 inh 51.0! | ADAM10 confirm inactive | ADAM17 counter inactive
CC(=O)Oc1cccc(Nc2ncnc3ccccc23)c1	ADAM10 inh 83 | ADAM10 confirm inactive | ADAM17 counter inactive
CC(C)(C)CC(C)(C)NC(=O)CSCC(=O)Nc1ccc2ccccc2c1	ADAM10 inh 25 | ADAM10 confirm inactive | ADAM17 counter inactive
NC(=O)c1ccc(NC(=O)COC(=O)CCSc2ccccc2)cc1	none
CCOC(=O)CC[C@@]1(C(=O)OCC)C[C@@H](CC(=O)NCc2ccc(OC)c(OC)c2)C(=O)N2CCCC=C21	none
Cc1cccc(NC(=O)C2CCCC2)c1	none
Cc1ccc(C(=O)c2nc3c(n2O)CCCC3)cc1	none
O=C1c2ccccc2C(=O)c2c1cccc2N1CCOCC1	none
COc1ccc(N2CCN(CCCNC(=O)Cc3ccc(C(F)(F)F)cc3)CC2)cc1	none
COC(=O)[C@@H](C)NC(=O)C(Cc1ccc2c(c1)OCO2)NC(C)=O (stereo not given in full)	none
O=c1[nH]c2cc(C(F)(F)F)ccc2n1-c1cc(C(F)(F)F)ccc1O	ADAM10 inh 20 | ADAM10 confirm inactive | ADAM17 counter inactive
O=C(COC(=O)CCc1nc2ccccc2s1)Nc1ccc(Cl)cn1	ADAM10 inh 24 | ADAM10 confirm inactive | ADAM17 counter inactive
CC(NCc1ccco1)C(=O)N1CCOCC1 (stereo not given)	none
CS(=O)(=O)N(CC(=O)Nc1ccccc1Sc1ccccc1)c1cccc(Br)c1	ADAM10 inh 25, ADAM17 inh 11 | ADAM10 confirm inactive | ADAM17 counter inactive
Cc1cccc(OCC(=O)NNC(=O)c2cc3ccccc3oc2=O)c1	ADAM10 inh 23 | ADAM10 confirm 23 | ADAM17 counter 13
COc1ccccc1NC(=O)Cc1csc(NC(=S)Nc2ccccc2)n1	ADAM10 inh 21 | ADAM10 confirm inactive | ADAM17 counter inactive
COc1ccccc1-c1csc(C(O)c2cccc(Cl)c2)n1 (stereo not given)	ADAM10 inh 23 | ADAM10 confirm inactive | ADAM17 counter inactive
O=C(CCc1nc(-c2ccccc2F)no1)NCCc1ccc(F)cc1	none
CNc1cncc(-c2cc(C)c(O)c(C)c2)n1	none
COc1ccc(CNCC#CC2=CCCCC2)c(OC)c1	none
COc1cc(/C=C2\SC(=S)N(NC(=O)c3ccc(O)c(OC)c3)C2=O)ccc1O	none
CC1(C)CC2CC(C)(CN2C(=O)c2cc(-c3ccc(O)cc3)on2)C1 (stereo not given)	ADAM10 inh 22 | ADAM10 confirm inactive | ADAM17 counter inactive
